{"source": "the supplement of paper PMC7156485", "note": "Values joined by “and” are separate entries in the source; they are usually repeats but may differ in a detail not shown here. Equal values may be shown once. Values without a mark were called inactive.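 Further: TDF is a line of transformed human dermal fibroblasts of mesenchymal origin.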"}
{"tested_on": "TDF", "experiment": "H1.0 immunofluorescence intensity relative to DMSO (% of DMSO); higher = stronger H1.0 induction, active = 120 or more", "conditions": "concentration: 10 µM; 24 h", "outline": "(§1)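 HCC1569 and TDF cells were seeded at 800 per well in 384-well plates in RPMI with 10% FBS and treated with compounds at 10 µM for 24 h at 37 °C, in triplicate. After fixation in 3.7% formaldehyde, cells were stained with a rabbit anti-H1.0 antibody, an AlexaFluor 647 secondary and DAPI, and six fields per well were imaged at ×10. H1.0 nuclear intensity or cell number is given as percent of the plate control, using the median of replicates, with HCC1569 values smoothed for positional effects.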"}
{"smiles": "O=C1c2c(O)cc(O)cc2O[C@H](c2cc(O)c(O)c(O)c2)[C@H]1O", "H1.0 immunofluorescence intensity": 98.9}
{"smiles": "O=C1NC(c2cccc([N+](=O)[O-])c2)=CCN1c1ccccc1O", "H1.0 immunofluorescence intensity": 95.6}
{"smiles": "CC(C)C(CO)Nc1nc(Nc2cccc(Cl)c2)c2ncn(C(C)C)c2n1", "note": "(stereo not drawn) [Purvalanol A]", "H1.0 immunofluorescence intensity": 98.3}
{"smiles": "CC(=O)OCC[N+](C)(C)C", "note": "[Acetylcholine]", "H1.0 immunofluorescence intensity": 100}
{"smiles": "CN1CCN2c3ccccc3Cc3ccccc3C2C1.Cl", "note": "(stereo not drawn) [Mianserin hydrochloride]", "H1.0 immunofluorescence intensity": 95.5}
{"smiles": "Cc1c2c(c(O)c3c(O)cccc13)C(=O)OC2C1C(O)C(=O)C(C(N)=O)=C(O)C1N(C)C", "note": "(racemic)", "H1.0 immunofluorescence intensity": 96.4}
{"smiles": "Cc1ccc(-c2c(-c3nn(C)c4ncnc(N5CC[C@H](N6CCCCC6)C5)c34)cnn2C)cc1", "H1.0 immunofluorescence intensity": 103}
{"smiles": "Cl.c1ccc(CN2CCC3(CCCc4ccccc43)CC2)cc1", "note": "[L-687,384 hydrochloride]", "H1.0 immunofluorescence intensity": 93.7}
{"tested_on": "HCC1569", "experiment": "H1.0 immunofluorescence intensity relative to DMSO (% of DMSO); higher = stronger H1.0 induction, active = 140 or more", "conditions": "concentration: 10 µM; 24 h", "outline": "as §1"}
{"smiles": "CC(C)=CCC(O)C1=CC(=O)c2c(O)ccc(O)c2C1=O", "note": "(stereo not drawn) [Shikonin]", "H1.0 immunofluorescence intensity": 111}
{"smiles": "CC1(C)SC2C(NC(=O)C(N)c3ccc(O)cc3)C(=O)N2C1C(=O)O", "note": "(stereo not drawn) [Amoxicillin]", "H1.0 immunofluorescence intensity": 104}
{"smiles": "CC1=NN(c2ccccc2)C(=O)C1", "H1.0 immunofluorescence intensity": 97.6}
{"smiles": "O=c1[nH]ccc2c(O)cccc12", "note": "[1,5-Isoquinolinediol]", "H1.0 immunofluorescence intensity": 91.6}
{"smiles": "CCCCN1CCC(n2c(=O)[nH]c3ccccc32)CC1.O=C(O)C(=O)O", "note": "[NS 521 oxalate]", "H1.0 immunofluorescence intensity": 98.3}
{"smiles": "CN(C)C(=S)NN=C(c1ccccn1)c1ccccn1", "note": "[(Z)-di(2-pyridinyl)methanone N,N-dimethylthiosemicarbazone]", "H1.0 immunofluorescence intensity": 106}
{"smiles": "Nc1ncnc2c1ncn2C1CCCO1", "note": "(stereo not drawn)", "H1.0 immunofluorescence intensity": "183 (active)"}
{"smiles": "CC12C=CC(=O)C=C1CCC1C2=CCC2(C)C(C(=O)CN3CCN(c4cc(N5CCCC5)nc(N5CCCC5)n4)CC3)CCC12.O=C(O)C=CC(=O)O", "note": "(stereo not drawn)", "H1.0 immunofluorescence intensity": "98 and 96.5"}
{"smiles": "CC=C(C)C(=O)OC1CC(C)=CC(=O)C2(C)CCC(O)(C(C)C)C12", "note": "(stereo not drawn) [Lapidin]", "H1.0 immunofluorescence intensity": 93.9}
{"smiles": "Oc1ccc(O)cc1", "note": "[Hydroquinone]", "H1.0 immunofluorescence intensity": 118}
{"smiles": "O=C(CCc1ccc(O)cc1)c1c(O)cc(O)cc1O", "note": "[Phloretin]", "H1.0 immunofluorescence intensity": 107}
{"smiles": "CCCCCC(O)CCC1C(O)CC(=O)C1CCCCCCC(=O)O", "note": "(stereo not drawn) [13,14-Dihydro-prostaglandin E1]", "H1.0 immunofluorescence intensity": 103}
{"smiles": "Clc1ccc(C(Cn2ccnc2)OCc2csc3c(Cl)cccc23)c(Cl)c1.O=[N+]([O-])O", "note": "(stereo not drawn)", "H1.0 immunofluorescence intensity": 119}
{"smiles": "CCN(CC)CCNC(=O)c1ccc(NC(C)=O)cc1.Cl", "note": "[N-Acetylprocainamide hydrochloride]", "H1.0 immunofluorescence intensity": 116}
{"smiles": "CCOC(=O)C1=CC(OC(CC)CC)C(NC(C)=O)C(N)C1", "note": "(stereo not drawn) [Oseltamivir]", "H1.0 immunofluorescence intensity": 99.4}
{"smiles": "Nc1nc(Nc2ccccc2)nc2c1ncn2C1OC(CO)C(O)C1O", "note": "(stereo not drawn) [2-Phenylaminoadenosine]", "H1.0 immunofluorescence intensity": 102}
{"smiles": "CC(=O)O.O=C(NCC1CCCCN1)c1cc(OCC(F)(F)F)ccc1OCC(F)(F)F", "note": "(stereo not drawn) [Flecainide acetate]", "H1.0 immunofluorescence intensity": 107}
{"smiles": "CC[N+](CC)(CC)CCOc1cccc(OCC[N+](CC)(CC)CC)c1OCC[N+](CC)(CC)CC.[I-].[I-].[I-]", "note": "[Gallamine triethiodide]", "H1.0 immunofluorescence intensity": 123}
{"smiles": "COc1cc(/C=C/C(=O)CC(=O)/C=C/c2ccc(O)cc2)ccc1O", "H1.0 immunofluorescence intensity": "161 (active)"}
{"smiles": "Cc1cc(C)c(C=C2C(=O)Nc3ccccc32)[nH]1", "H1.0 immunofluorescence intensity": "115 and 103"}
{"smiles": "CCCCc1oc2ccccc2c1C(=O)c1cc(I)c(OCCN(CC)CC)c(I)c1.Cl", "note": "[Amiodarone hydrochloride]", "H1.0 immunofluorescence intensity": 101}
{"smiles": "CN(CC=CC#CC(C)(C)C)Cc1cccc2ccccc12.Cl", "H1.0 immunofluorescence intensity": 98.4}
{"smiles": "CN1CCc2cccc3c2C1Cc1ccc(O)c(O)c1-3.Cl", "note": "(stereo not drawn) [Apomorphine hydrochloride hemihydrate]", "H1.0 immunofluorescence intensity": 99.6}
{"smiles": "CC1CCC2(C(=O)O)CCC3(C)C(=CCC4C5(C)CCC(O)C(C)(C)C5CCC43C)C2C1C", "note": "(stereo not drawn) [Ursolic acid]", "H1.0 immunofluorescence intensity": 93.7}
{"smiles": "COc1ccc(S(=O)(=O)N(CCO)c2ccccc2CN(C)CC=Cc2ccc(Cl)cc2)cc1", "H1.0 immunofluorescence intensity": "183 (active)"}
